# Experimental data taken from publication PMC7862700, “An all-to-all approach to the identification of sequence-specific readers for epigenetic DNA modifications on cytosine”.
# Tests used:
# Assay in all cases: DAPPL (digital affinity profiling via proximity ligation, sequencing); 10 mM Tris-HCl pH 7.5, 50 mM NaCl, 1 mM DTT, 4% glycerol, room temperature, 30 min; GST-TFs on glutathione beads, 16-mer random dsDNA library, 0.1% formaldehyde crosslink after washing; high values mean tight binding
# Details in all cases: protein: recombinant; tags: N-terminal GST; dsDNA, one strand shown
# [1] = molecular target: T1, ELK1 (Homo sapiens, UniProt P19419 1-428)
# T1 sequence: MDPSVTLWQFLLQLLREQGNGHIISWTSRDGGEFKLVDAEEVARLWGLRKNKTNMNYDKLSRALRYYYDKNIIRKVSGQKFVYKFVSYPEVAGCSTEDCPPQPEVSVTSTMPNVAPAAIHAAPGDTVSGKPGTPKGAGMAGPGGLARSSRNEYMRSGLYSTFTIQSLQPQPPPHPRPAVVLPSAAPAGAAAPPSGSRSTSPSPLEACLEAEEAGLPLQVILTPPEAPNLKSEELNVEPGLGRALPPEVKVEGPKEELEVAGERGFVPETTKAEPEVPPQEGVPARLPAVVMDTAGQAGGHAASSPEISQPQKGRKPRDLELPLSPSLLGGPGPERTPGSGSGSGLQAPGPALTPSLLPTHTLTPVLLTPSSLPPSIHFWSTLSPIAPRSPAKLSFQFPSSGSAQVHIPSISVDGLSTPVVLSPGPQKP
# Summary of the method: (§1)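 GST fusions of human transcription factors were expressed in yeast and captured with glutathione beads. Once given DNA barcodes and pooled alongside a tag-only sample, they were incubated for 30 min at room temperature with 200 nmole of a random double-stranded 16-mer DNA library in Tris/NaCl/DTT/glycerol buffer, then washed, crosslinked (0.1% formaldehyde), proximity-ligated, PCR-amplified and sequenced on an Illumina NextSeq500. The binding signal of each hexamer is its read frequency for a factor divided by its frequency for the tag-only sample.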
# [2] = molecular target: T2, ERG (Homo sapiens, UniProt P11308 1-479)
# T2 sequence: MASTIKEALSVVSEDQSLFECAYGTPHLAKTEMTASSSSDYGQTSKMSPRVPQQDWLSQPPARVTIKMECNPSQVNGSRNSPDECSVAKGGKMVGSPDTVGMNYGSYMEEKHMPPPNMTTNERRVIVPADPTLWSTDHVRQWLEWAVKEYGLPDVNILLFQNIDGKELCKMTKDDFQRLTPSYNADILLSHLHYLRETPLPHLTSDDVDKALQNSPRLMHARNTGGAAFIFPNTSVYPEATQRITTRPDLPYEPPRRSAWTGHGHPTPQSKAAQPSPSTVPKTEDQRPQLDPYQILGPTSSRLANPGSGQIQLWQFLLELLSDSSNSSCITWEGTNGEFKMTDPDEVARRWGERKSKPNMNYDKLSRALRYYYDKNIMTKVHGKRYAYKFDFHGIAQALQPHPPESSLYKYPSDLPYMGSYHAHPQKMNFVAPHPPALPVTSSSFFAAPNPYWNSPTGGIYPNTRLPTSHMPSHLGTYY
# Summary of the method: as §1
# [3] = molecular target: T3, EHF (Homo sapiens, UniProt Q9NZC4 1-300)
# T3 sequence: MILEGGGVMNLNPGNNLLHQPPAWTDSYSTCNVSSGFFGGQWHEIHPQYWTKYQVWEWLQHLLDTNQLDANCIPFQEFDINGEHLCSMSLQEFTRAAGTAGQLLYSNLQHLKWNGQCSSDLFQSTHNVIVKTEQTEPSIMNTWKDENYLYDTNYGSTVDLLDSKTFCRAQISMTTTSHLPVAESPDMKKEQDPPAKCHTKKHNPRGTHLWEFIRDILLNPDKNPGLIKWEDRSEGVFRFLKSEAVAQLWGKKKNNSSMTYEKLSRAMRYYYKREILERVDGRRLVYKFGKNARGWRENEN
# Summary of the method: as §1
# [4] = molecular target: SPIB (Homo sapiens, UniProt Q01892 1-262)
# Summary of the method: as §1
# [5] = molecular target: T4, ELK3 (Homo sapiens, UniProt P41970 1-407)
# T4 sequence: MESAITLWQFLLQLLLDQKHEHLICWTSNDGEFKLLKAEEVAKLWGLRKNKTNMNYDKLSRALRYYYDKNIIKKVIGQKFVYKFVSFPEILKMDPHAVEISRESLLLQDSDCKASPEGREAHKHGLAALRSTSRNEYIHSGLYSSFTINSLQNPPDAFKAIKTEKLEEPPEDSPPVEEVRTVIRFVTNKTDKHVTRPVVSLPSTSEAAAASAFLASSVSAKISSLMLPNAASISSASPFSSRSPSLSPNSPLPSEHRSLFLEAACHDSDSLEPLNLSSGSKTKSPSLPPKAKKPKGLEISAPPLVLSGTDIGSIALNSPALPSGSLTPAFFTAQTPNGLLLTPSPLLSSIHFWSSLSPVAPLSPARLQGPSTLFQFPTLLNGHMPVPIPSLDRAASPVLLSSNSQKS
# Summary of the method: as §1
# [6] = molecular target: T5, FEV (Homo sapiens, UniProt Q99581 1-238)
# T5 sequence: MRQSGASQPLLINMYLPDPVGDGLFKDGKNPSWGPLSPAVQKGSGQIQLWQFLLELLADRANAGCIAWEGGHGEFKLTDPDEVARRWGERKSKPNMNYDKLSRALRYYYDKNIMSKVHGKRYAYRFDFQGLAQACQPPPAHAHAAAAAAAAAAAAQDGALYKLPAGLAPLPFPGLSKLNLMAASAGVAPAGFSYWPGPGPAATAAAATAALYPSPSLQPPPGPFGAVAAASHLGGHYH
# Summary of the method: as §1
# [7] = molecular target: ETV5 (Homo sapiens, UniProt P41161 1-510)
# Summary of the method: as §1
# [8] = molecular target: ELF4 (Homo sapiens, UniProt Q99607 1-663)
# Summary of the method: as §1
# [9] = molecular target: T6, ELK4 (Homo sapiens, UniProt P28324-2 1-405)
# T6 sequence: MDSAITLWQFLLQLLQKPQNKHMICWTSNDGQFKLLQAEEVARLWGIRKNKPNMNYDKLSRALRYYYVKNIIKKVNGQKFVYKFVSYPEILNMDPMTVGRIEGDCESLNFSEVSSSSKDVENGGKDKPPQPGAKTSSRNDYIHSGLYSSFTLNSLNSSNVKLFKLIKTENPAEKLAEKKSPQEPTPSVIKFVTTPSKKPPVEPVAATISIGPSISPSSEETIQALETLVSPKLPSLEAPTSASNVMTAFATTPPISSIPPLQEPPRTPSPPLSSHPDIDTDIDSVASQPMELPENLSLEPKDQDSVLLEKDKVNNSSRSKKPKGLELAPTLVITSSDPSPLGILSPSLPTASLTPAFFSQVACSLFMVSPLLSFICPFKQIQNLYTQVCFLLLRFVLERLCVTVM
# Summary of the method: as §1
# [10] = molecular target: ETV1 (Homo sapiens, UniProt P50549 1-477)
# Summary of the method: as §1
# [11] = molecular target: T7, ERF (Homo sapiens, UniProt P50548 1-548)
# T7 sequence: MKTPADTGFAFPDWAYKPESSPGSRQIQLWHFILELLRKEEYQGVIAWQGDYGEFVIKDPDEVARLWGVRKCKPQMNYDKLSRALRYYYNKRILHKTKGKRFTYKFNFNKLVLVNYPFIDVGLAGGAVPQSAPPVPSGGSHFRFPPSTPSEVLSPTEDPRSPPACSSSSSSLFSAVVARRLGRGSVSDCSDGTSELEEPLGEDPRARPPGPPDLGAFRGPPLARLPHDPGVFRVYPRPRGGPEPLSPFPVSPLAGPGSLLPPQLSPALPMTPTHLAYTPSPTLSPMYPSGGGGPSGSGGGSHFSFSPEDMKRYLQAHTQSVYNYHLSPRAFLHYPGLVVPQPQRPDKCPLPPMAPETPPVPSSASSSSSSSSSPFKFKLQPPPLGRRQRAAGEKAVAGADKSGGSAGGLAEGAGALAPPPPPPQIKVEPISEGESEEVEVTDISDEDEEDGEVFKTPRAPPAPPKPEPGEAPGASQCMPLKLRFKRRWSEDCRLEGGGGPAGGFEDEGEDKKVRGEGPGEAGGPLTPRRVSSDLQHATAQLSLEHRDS
# Summary of the method: as §1
# [12] = molecular target: T8, ETV3L (Homo sapiens, UniProt Q6ZN32 1-361)
# T8 sequence: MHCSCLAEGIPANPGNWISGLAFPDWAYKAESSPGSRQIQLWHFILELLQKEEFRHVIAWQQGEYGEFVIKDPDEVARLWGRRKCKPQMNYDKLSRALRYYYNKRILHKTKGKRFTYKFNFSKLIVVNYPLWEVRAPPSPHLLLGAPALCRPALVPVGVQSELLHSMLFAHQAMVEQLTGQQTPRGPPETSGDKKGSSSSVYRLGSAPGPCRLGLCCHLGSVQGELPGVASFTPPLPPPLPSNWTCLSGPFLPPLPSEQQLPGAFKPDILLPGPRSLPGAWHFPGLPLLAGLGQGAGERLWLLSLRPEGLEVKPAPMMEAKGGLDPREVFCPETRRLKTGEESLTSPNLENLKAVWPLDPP
# Summary of the method: as §1
# [13] = molecular target: T9, SPDEF (Homo sapiens, UniProt O95238 1-335)
# T9 sequence: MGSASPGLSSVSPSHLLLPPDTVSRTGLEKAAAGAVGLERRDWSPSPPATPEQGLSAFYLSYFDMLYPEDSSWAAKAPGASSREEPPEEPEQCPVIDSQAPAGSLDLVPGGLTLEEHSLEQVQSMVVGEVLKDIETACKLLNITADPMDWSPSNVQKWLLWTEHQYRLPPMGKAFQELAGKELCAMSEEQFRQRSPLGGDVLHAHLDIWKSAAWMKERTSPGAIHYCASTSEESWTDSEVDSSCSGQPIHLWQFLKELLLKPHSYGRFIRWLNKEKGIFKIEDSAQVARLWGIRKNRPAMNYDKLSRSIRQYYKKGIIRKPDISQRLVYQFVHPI
# Summary of the method: as §1
# [14] = molecular target: T10, ETV7 (Homo sapiens, UniProt Q9Y603 1-341)
# T10 sequence: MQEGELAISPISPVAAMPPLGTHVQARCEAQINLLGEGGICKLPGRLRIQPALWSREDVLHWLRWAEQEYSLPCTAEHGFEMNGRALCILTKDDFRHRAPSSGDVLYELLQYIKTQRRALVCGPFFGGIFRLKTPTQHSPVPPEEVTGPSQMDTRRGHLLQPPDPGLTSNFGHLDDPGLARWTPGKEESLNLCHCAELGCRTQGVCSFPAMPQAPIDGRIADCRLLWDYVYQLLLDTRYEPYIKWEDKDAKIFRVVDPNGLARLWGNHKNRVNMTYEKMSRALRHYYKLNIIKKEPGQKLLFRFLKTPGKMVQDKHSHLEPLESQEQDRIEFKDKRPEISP
# Summary of the method: as §1
# [15] = molecular target: T11, ETV3 (Homo sapiens, UniProt P41162-2 1-143)
# T11 sequence: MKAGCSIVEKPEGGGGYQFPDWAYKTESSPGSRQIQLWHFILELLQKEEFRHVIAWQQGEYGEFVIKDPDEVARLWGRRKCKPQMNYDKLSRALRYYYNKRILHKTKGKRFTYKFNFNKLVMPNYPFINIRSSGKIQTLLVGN
# Summary of the method: as §1
# [16] = molecular target: ETV6 (Homo sapiens, UniProt P41212 1-452)
# Summary of the method: as §1
# Chain of SPIB (Q01892 whole entry): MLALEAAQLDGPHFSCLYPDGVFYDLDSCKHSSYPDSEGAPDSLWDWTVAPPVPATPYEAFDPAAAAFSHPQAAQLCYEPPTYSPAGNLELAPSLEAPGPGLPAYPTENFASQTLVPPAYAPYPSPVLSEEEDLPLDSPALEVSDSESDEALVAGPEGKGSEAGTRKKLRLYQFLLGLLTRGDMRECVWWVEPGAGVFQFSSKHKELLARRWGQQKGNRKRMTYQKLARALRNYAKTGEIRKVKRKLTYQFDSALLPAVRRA
# Chain of ELF4 (Q99607 whole entry): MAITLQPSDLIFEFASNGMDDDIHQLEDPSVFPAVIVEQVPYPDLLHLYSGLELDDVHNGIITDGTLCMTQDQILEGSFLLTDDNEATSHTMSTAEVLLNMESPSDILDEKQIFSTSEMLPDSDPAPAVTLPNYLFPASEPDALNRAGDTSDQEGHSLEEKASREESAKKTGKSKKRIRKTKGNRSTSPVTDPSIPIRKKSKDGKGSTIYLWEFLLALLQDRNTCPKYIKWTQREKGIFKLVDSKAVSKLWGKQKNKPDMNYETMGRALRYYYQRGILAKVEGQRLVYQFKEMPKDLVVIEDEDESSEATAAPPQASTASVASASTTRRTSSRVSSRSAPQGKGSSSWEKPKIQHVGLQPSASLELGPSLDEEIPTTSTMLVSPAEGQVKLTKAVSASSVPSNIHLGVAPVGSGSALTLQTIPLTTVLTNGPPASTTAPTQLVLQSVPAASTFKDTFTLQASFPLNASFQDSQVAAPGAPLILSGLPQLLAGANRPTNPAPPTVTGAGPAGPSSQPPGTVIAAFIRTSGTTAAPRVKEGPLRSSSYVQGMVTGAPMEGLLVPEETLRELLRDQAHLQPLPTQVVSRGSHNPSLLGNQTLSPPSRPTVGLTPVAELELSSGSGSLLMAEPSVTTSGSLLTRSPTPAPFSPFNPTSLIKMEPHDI
# Chain of ETV6 (P41212 whole entry): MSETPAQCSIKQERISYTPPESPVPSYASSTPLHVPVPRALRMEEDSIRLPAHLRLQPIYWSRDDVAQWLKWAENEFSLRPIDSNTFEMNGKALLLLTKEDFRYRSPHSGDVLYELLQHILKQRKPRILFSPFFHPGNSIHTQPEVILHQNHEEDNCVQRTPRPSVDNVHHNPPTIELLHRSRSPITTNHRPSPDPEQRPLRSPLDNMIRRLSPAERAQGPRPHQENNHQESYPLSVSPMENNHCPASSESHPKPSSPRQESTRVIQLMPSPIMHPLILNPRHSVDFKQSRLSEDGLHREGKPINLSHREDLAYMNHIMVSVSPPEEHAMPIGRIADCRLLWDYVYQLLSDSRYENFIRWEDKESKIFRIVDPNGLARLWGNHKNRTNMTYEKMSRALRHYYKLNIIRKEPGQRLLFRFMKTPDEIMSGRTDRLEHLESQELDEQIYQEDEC
# Chain of ETV5 (P41161 whole entry): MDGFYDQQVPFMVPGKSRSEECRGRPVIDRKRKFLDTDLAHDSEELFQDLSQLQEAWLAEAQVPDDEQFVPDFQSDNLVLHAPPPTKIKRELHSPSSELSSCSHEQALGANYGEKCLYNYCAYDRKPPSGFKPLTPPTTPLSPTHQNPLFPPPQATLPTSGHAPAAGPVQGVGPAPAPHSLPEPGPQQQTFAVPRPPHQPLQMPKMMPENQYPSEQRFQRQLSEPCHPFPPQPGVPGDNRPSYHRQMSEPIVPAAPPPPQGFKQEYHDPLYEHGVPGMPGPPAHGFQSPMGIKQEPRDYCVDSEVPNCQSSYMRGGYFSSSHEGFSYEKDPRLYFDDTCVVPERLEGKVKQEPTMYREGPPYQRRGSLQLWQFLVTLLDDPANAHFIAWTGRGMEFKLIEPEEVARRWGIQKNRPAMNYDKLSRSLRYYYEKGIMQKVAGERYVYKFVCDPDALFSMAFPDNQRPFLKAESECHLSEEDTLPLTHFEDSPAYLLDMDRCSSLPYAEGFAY
# Chain of ETV1 (P50549 whole entry): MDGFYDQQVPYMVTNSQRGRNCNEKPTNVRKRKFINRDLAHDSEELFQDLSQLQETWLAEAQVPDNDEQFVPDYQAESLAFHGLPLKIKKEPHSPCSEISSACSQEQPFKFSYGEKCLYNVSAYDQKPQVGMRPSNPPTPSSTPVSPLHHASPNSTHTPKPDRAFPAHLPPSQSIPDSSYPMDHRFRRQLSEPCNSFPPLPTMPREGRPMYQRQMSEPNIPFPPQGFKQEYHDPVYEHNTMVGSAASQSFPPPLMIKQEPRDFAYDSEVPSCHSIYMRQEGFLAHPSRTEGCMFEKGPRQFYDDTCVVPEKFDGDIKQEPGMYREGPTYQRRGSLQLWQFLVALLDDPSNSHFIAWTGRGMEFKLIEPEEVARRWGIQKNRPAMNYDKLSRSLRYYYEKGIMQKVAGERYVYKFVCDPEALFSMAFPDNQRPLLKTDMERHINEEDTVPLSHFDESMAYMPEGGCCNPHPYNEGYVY
sequence,measurement,setting,value
CAATGT,binding signal,[1],"1.06 fold enrichment (6-mer frequency, TF over GST control)"
same,binding signal,[2],"1.02 fold enrichment (6-mer frequency, TF over GST control)"
same,binding signal,[3],"1.05 fold enrichment (6-mer frequency, TF over GST control)"
same,binding signal,[4],"1.04 fold enrichment (6-mer frequency, TF over GST control)"
same,binding signal,[5],"1.01 fold enrichment (6-mer frequency, TF over GST control)"
same,binding signal,[6],"1 fold enrichment (6-mer frequency, TF over GST control)"
same,binding signal,[7],"1.02 fold enrichment (6-mer frequency, TF over GST control)"
same,binding signal,[8],"1.06 fold enrichment (6-mer frequency, TF over GST control)"
same,binding signal,[9],"1.1 fold enrichment (6-mer frequency, TF over GST control)"
same,binding signal,[10],"1.07 fold enrichment (6-mer frequency, TF over GST control)"
same,binding signal,[11],"1.05 fold enrichment (6-mer frequency, TF over GST control)"
same,binding signal,[12],"1.03 fold enrichment (6-mer frequency, TF over GST control)"
same,binding signal,[13],"1.07 fold enrichment (6-mer frequency, TF over GST control)"
same,binding signal,[14],"1.09 fold enrichment (6-mer frequency, TF over GST control)"
same,binding signal,[15],"1.03 fold enrichment (6-mer frequency, TF over GST control)"
same,binding signal,[16],"1.05 fold enrichment (6-mer frequency, TF over GST control)"
